Screening results: PubChem, National Center for Advancing Translational Sciences (NCATS)
Rows were chosen to be rich in hits. Some 19% of all compounds tested hit in one or more screens of this group.
DT40 TDP1 CPT – qHTS for Inhibitors of human tyrosyl-DNA phosphodiesterase 1 (TDP1): qHTS in cells in presence of CPT; chicken DT40 Tdp1-/-;hTDP1 cells + 20 nM CPT, ATP luminescence, 48 h; Potency, µM (top dose mostly 46.2 µM), for inactives: at the highest dose activity change, negative = growth inhibition, actives largely listed as inhibitors; 12% of 420,000 active; further: nearly all actives have a fitted effect of over 55% in size
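Cell growth measured by CellTiter-Glo luminescence after a minimum 48 h, 37 C compound exposure with 20 nM CPT in Tdp1-knockout DT40 cells stably expressing hTDP1, seeded 400/well; qHTS titration format.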
TDP1 block – qHTS Assay for Inhibitors of Tyrosyl-DNA Phosphodiesterase (TDP1) | AID 485290, 2010 | 0.28% of 350,000 active | recombinant TDP1, AlphaScreen DNA substrate cleavage | Tyrosyl-DNA phosphodiesterase 1 (Homo sapiens), Q9NUW8 | Potency, µM (top dose mostly 130 µM), inactives show at the top dose activity change, negative = inhibition, most hits filed as inhibitors; further: nearly all actives have a fitted effect of over 40% in size
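AlphaScreen read-out: signal falls as enzyme removes the 3' tyrosine-FITC from a 5'-biotinylated DNA oligo (15 nM, 5 min, RT). Enzyme was E. coli-made recombinant Tdp1 at 1 nM, exposed to compound for 15 min beforehand; beads 10 ug/ml, 10 min.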
RORg inh – qHTS for inhibitors of ROR gamma transcriptional activity; Drosophila S2 Gal4-RORgamma UAS-luciferase reporter, 20 h; Potency, µM (titrated, usually from 53.6 µM), without a hit: top-dose activity change, negative = inhibition, hits mostly inhibitors; Nuclear receptor ROR-gamma (Mus musculus), P51450; 5.4% of 310,000 active; further: nearly all actives have a fitted effect of over 60% in size
Target sequence (P51450 whole entry, looked up, the tested form may be a part): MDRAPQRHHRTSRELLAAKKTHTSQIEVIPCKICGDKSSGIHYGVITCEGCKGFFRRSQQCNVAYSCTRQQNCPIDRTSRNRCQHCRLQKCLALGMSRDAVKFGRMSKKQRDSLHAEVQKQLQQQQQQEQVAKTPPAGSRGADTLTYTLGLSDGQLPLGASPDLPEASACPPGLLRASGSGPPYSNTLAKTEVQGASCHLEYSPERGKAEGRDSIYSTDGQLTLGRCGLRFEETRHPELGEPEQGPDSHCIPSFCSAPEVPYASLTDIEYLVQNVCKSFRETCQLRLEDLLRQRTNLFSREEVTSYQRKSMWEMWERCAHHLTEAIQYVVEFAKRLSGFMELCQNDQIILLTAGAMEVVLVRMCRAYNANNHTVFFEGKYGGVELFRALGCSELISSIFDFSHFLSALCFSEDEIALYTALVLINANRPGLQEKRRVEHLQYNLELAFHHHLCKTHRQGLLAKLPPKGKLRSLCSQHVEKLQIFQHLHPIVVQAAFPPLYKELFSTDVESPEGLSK
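Luciferase reporter read in Schneider cells carrying Gal4-RORγ (mouse) and UAS-Photinus luciferase; cells given compound 1 h before 700 uM copper sulfate induction, then incubated 20 h at ambient temperature.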
VP16 counter – VP16 counterscreen qHTS for inhibitors of ROR gamma transcriptional activity. 3.5% of 310,000 active. Drosophila S2 Gal4-VP16 UAS-luciferase, luminescence, 20 h. Potency, µM (top dose mostly 53.6 µM), inactives show at the top dose activity, negative = inhibition, usual class: inhibitors;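 further: Gal4-VP16 expression switched on by copper sulfate through the metallothionein promoter; nearly all actives have a fitted effect of over 50% in size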
DT40 TDP1 no CPT – qHTS for Inhibitors of human tyrosyl-DNA phosphodiesterase 1 (TDP1): qHTS in cells in absence of CPT; Potency, µM (series often up to 46.2 µM), without a hit: top-dose activity change, negative = growth inhibition, actives largely listed as inhibitors; AID 686978, 2013; 15% of 420,000 active; DT40 Tdp1-/- hTDP1 cells, no CPT, ATP luminescence, 48 h; further: nearly all actives have a fitted effect of over 55% in size
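Compound effects on proliferation are scored in DT40 Tdp1-/-;hTDP1 cells in the absence of CPT. ATP levels (CellTiter-Glo luminescence) are recorded after a ≥48 hr, 37 °C incubation.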
* hit, by the source's call; ? = inconclusive; . = no result shown; ! = repeats disagree; [ ] = dose if it differs, or a comment. The call rests on the fitted dose curve; in most records, active means well fitted curve in the direction sought with a large enough effect; inconclusive means small, poorly fitted or top-dose-only effect, or another doubt; inactive means no such curve, though single readings can be large; an effect the other way counts as inactive or inconclusive. On the % scale 0 is the no-effect control and ±100 the full control effect; potency means the concentration at half of the fitted maximal effect.

SMILES	DT40 TDP1 CPT	TDP1 block	RORg inh	VP16 counter	DT40 TDP1 no CPT
Cc1cc(C[n+]2cc(Cl)ccc2N)c2ncccc2c1	-29%	-2%	-4%	1%	?
CCOc1ccccc1C1CC(=O)Nc2cc3c(cc21)OCCO3 (stereo not given)	1µM*	4%	14%	?	0.52µM*
Cc1ccc(S(=O)(=O)Oc2ccccc2/C=N/O)cc1	-18%	-5%	6%	8%	-30%
Cn1cnc2nc(Cl)nc(Cl)c21	1.6µM*	.	.	.	1.2µM*
CN(C)CCN1CCN(C(c2cc3ccccc3o2)c2nnnn2C(C)(C)C)CC1 (stereo not given)	-20%	.	.	.	-25%
CCCCCCCCN1C(=O)[C@H](CC(=O)NCc2cccc(C(F)(F)F)c2)C[C@@]2(C(=O)OC)CCCCC=C12	21µM*	.	.	.	?
CN(C)C(=O)CNC(=O)Cc1ccccc1	-1%	.	.	.	2%
O=C(CCN1CCc2ccccc2C1)Nc1cccc(F)c1	-1%	0%	-11%	9%	-18%
COc1ccc(N(CC(=O)NCCSCc2ccco2)S(=O)(=O)c2ccccc2)cc1OC	?	4%	-9%	0%	?
Cc1ccc(Nc2c([N+](=O)[O-])ccc3c2=NC2(CCCCC2)N=3)cc1	16µM*	12%	7.9µM*	-16%	23µM*
COc1ccc(CSc2nc3ccncc3n2CC(=O)Nc2cc(C)cc(C)c2)cc1	?	8%	.	.	16µM*
O=C(NCc1ccc2c(c1)OCO2)C1CCN(S(=O)(=O)c2cccs2)CC1	-20%	4%	1%	-7%	-10%
COc1ccc(C(=O)c2ccccc2)c2c(O)ccc(C(=O)c3ccccc3)c12	?	5%	-13%	1%	16µM*
Cc1ccccc1-n1c(SCc2ccccn2)nc2n[nH]c(C)c2c1=N	21µM*	9%	?	?	16µM*
CCC(C)CCN1C(Nc2ccccc2)=NC[C@@H]1Cc1ccccc1 (stereo not given in full)	21µM*	.	1%	1%	16µM*
CC(C)Cn1c(N)c(C(=O)COC(=O)c2cccnc2Cl)c(=O)n(C)c1=O	?	5%	32%	-6%	10µM*
C#CCOCCOCCOCCNc1nc(N2CCN(C(=O)[C@H](C)n3cc(CCC(=O)O)nn3)CC2)nc(N2CCN(C(=O)[C@H](Cc3ccc(O)cc3)n3cc(CCO)nn3)CC2)n1	-2%	.	.	.	2%
Cc1c(C)c2c(OCC(=O)NCc3ccncc3)cc3c(c2oc1=O)CCC(C)(C)O3	?	.	3%	4%	?
CSc1ncc(Cl)c(C(=O)Nc2ccc(NC(C)=O)cc2)n1	3%	-2%	-20%	2%	-19%
CC(=O)Oc1cc(OC(C)=O)c2c(=O)cc(-c3ccc(OC(C)=O)c(OC(C)=O)c3)oc2c1	?	13%	?	35µM*	27µM*
Cc1ccc(S(=O)(=O)N2CCN(C(=O)N3CCOCC3)C2C)cc1 (stereo not given)	1%	5%	0%	-11%[0.365 µM]	0%
CCOC(=O)n1n[n+]([O-])c2ccccc21	-12%	3%	-2%	-2%	-17%
O=C(Nc1cc(S(=O)(=O)N2CCCCC2)ccc1O)c1ccccc1NS(=O)(=O)c1ccc(F)cc1	-20%	4%	40%	4%	-26%
COc1ccc(/C=C2\CCc3ccccc3C2=O)cc1Cn1cccn1	21µM*	7%	16%	23%	?
CSc1cccc(NC(=O)CCNC(=O)c2ccco2)c1	17%	3%	-1%	?	-25%
SMILES	DT40 TDP1 CPT	TDP1 block	RORg inh	VP16 counter	DT40 TDP1 no CPT
CCN(C(=O)COC(=O)c1cc(OC)c(OC)cc1[N+](=O)[O-])C1CCS(=O)(=O)C1 (stereo not given)	4%	5%	-1%	4%	12%
Cc1cc(S(=O)(=O)NC(C)C)ccc1OCC(=O)NCc1ccccc1	-7%	-2%	1%	10%	?
CC1(C)Cc2c(C#N)c(SCCC#N)nc(N3CCOCC3)c2CO1	6%	.	36%	1%	-8%
CC(C)n1c(N2CCN(C(=O)Nc3ccc(F)cc3F)CC2)nc2ccccc21	-7%	6%	13%	-2%	-9%
CC[C@H](C)C1OC(=O)[C@@H](C)[C@@H](CC)NC(=O)[C@H](C)N(C)C(=O)C(C)(C)C(=O)C(C)NC(=O)[C@H](Cc2ccc(OC)cc2)N(C)C(=O)[C@H](C(C)C)N(C)C(=O)CNC(=O)[C@H](CC(C)C)N(C)C(=O)CNC1=O (stereo not given in full)	0.15µM*	.	.	.	0.18µM*
CCOc1ccc(/C=N/OCC(=O)NCc2ccco2)cc1	?	3%	26%	-3%	23µM*
CCC1=C2CC[C@H]3C(=O)N(C)C(=O)[C@H]3[C@H]2[C@@]2(C)C(=O)N(CC3CC3)C(=O)N2C1=O	.	2%	-18%	9%	.
Cc1ccc(CNC(=O)CCC(=O)N2CCSc3ccccc32)cc1	?	0%	.	.	23µM*
O=S(=O)(c1ccc(Cl)cc1)N1CCN(C2CCCCCC2)CC1	-18%	-5%	-4%	-2%	-20%
CNCCCOc1ccc(C)cc1Br	-6%	?	-27%	5%	-14%
Cc1ccc(Cl)cc1N1CCN(CCCNC(=O)Cn2ncc3c([nH]c4ccccc43)c2=O)CC1	15µM*	0%	.	.	8.2µM*
COc1ccccc1-c1c(C)nn2c(N)c(-c3ccccc3)cnc12	6.5µM*	.	5%	28%	5.8µM*
O=C(COc1ccccc1)Nc1nnc(-c2ccc3c(c2)CCCC3)o1	-24%	13%	5.6µM*	3.5µM*	-18%
CCOC(=O)c1c(-c2ccsc2)csc1N	-23%	9%	?	1%	?
COc1cc(/C=N/NC(=O)c2c(C)nnn2-c2nonc2N)ccc1O	4%	-3%	4%	2%	-9%
CCCCN(C)Cc1c(O)ccc2c(-c3ccccc3)cc(=O)oc12	?	3%	14%	18%	15µM*
COC(=O)CC1Oc2ccc(Cl)cc2-n2cc(-c3ccccc3)nc21 (stereo not given)	21µM*	-1%	.	.	13µM*
Cc1ccc(SCC(=O)Nc2ccc(S(=O)(=O)Nc3nccs3)cc2)cc1	?	5%	5%	-2%	3.7µM*
CC(C)CNC(=O)c1cccc(NC(=O)COc2ccc([N+](=O)[O-])cc2)c1	13µM*	-4%	?	4%	23µM*
N#C/C(=C(/O)c1ccc([N+](=O)[O-])cc1)c1nnc2n1CCCCC2	1%	1%	18µM*	?	1%
COc1ccc(-c2ccnc(SCC(=O)c3ccc(Br)cc3)n2)cc1	?	1%	16%	-11%	?
Cc1ccc(/C=C2\C(=O)ON=C2c2ccccc2)o1	-8%	0%	-9%	-4%	0%
COc1ccc(-c2csc(N(CCCN3CCOCC3)C(=O)c3ccco3)n2)cc1	18µM*	6%	7%	-11%	16µM*
COCC(C)NC(=O)c1cc(OC)cc(OC)c1 (stereo not given)	-13%	1%	-5%	3%	-29%
